Assay results: the supplement of paper PMC8975748
Structures can show the parent of a compound that is named as a salt.

Tested on: Saccharomyces cerevisiae BY4741 SeMeCo community
Test: z-score of prototroph abundance vs DMSO median; higher = larger share of this subpopulation than in DMSO controls
Settings: 10 µM; 24 h; SM minimal medium; subpopulation (auxotrophy): Prototroph
Description: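 Fluorescent four-plasmid SeMeCo (self-establishing metabolically cooperating S. cerevisiae BY4741 community; plasmids pH-mRuby2, pL-mWasabi, pU-eCFP, pM-TagRFP657) was grown 24 h in minimal SM medium with each Selleck FDA-approved drug at 10 µM in 384-well plates. Cells were fixed and imaged by high-content confocal microscopy. For each auxotrophic subpopulation (and the prototroph), a z-score gives the deviation from the DMSO vehicle-control population median.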

Structure (SMILES)	z-score of prototroph abundance
C#C[C@]1(O)CC[C@H]2[C@@H]3CCC4=CCCC[C@@H]4[C@H]3C(=C)C[C@@]21CC [Desogestrel]	0.47
C[N+](C)(C)CCOC(=O)CCC(=O)OCC[N+](C)(C)C [Succinylcholine Chloride Dihydrate]	0.17
COc1ccc2cc(CCC(C)=O)ccc2c1 [Nabumetone]	1
CCOC(=O)C1=C(COCCN)NC(C)=C(C(=O)OC)C1c1ccccc1Cl (stereo not given) [Amlodipine Besylate]	2.4
N[C@@H]1CCCCN(c2c(F)cc3c(=O)c(C(=O)O)cn(C4CC4)c3c2Cl)C1 [Besifloxacin HCl]	-0.33
COc1cccc2c1C(=O)c1c(O)c3c(c(O)c1C2=O)CC(O)(C(=O)CO)CC3OC1CC(N)C(O)C(C)O1 (stereo not given) [Doxorubicin (Adriamycin) HCl]	-3.54
COc1cccc2c1C(=O)c1c(O)c3c(c(O)c1C2=O)C[C@@](O)(C(=O)CO)C[C@@H]3O[C@H]1C[C@H](N)[C@H](O[C@@H]2CCCCO2)[C@H](C)O1 [Pirarubicin]	2.14
CCN(Cc1ccncc1)C(=O)C(CO)c1ccccc1 (stereo not given) [Tropicamide]	-0.08
COc1ccc2[nH]c([S@@+]([O-])Cc3ncc(C)c(OC)c3C)nc2c1 [NEXIUM (esomeprazole magnesium)]	-0.6
Oc1c(Cl)cc(Cl)c(Cl)c1Cc1c(O)c(Cl)cc(Cl)c1Cl [Hexachlorophene]	-5.27
CN1[C@@H]2CC[C@H]1C[C@@H](OC(=O)c1c[nH]c3ccccc13)C2 [Tropisetron HCl]	-1
Clc1ccc(C(Cn2ccnc2)OCc2ccc(Sc3ccccc3)cc2)c(Cl)c1 (stereo not given) [Fenticonazole Nitrate]	-13.4
CN1CCN(c2c(F)cc3c(=O)c(C(=O)O)cn4c3c2OCN4C)CC1 [Marbofloxacin]	0.49
CC(C)[N+](C)(CCOC(=O)C1c2ccccc2Oc2ccccc21)C(C)C [Propantheline bromide]	0.94
C#CCC(Cc1cnc2nc(N)nc(N)c2n1)c1ccc(C(=O)N[C@@H](CCC(=O)O)C(=O)O)cc1 (stereo not given in full) [Pralatrexate]	0.41
CC1=C(C(=O)O)N2C(=O)[C@@H](NC(=O)[C@H](N)c3ccc(O)cc3)[C@H]2SC1 [Cefadroxil hydrate]	0.8
CN[C@@H]1[C@H](O)[C@H](NC)[C@H]2O[C@@]3(O)C(=O)C[C@@H](C)O[C@H]3O[C@@H]2[C@H]1O [Spectinomycin 2HCl]	-0.2
C[n+]1ccccc1C=NO [Pralidoxime Iodide]	-0.53
Nc1nc(O)c2ncn(CCC(CO)CO)c2n1 [Penciclovir]	-0.05
CCc1nn(CCCN2CCN(c3cccc(Cl)c3)CC2)c(=O)n1CCOc1ccccc1 [Nefazodone hydrochloride]	-1.27

Structure (SMILES)	z-score of prototroph abundance
CCN(CC)CCOc1ccc(C(=C(Cl)c2ccccc2)c2ccccc2)cc1 [Clomifene citrate]	-1.75
CC1=CC[C@@](O)(C(C)C)CC1 [Terpinen-4-ol]	-0.41
CC(=O)N1CCN(c2ccc(OCC3COC(Cn4ccnc4)(c4ccc(Cl)cc4Cl)O3)cc2)CC1 (stereo not given) [Ketoconazole]	0.99
CC[C@H](Nc1ncnc2[nH]cnc12)c1nc2cccc(F)c2c(=O)n1-c1ccccc1 [Idelalisib (CAL-101, GS-1101)]	-0.14
CO[C@@H]1[C@@H](OC(N)=O)[C@@H](O)[C@H](Oc2ccc3c(O)c(NC(=O)c4ccc(O)c(CC=C(C)C)c4)c(=O)oc3c2C)OC1(C)C [Novobiocin Sodium]	-1.53
CC[C@H]1OC(=O)[C@H](C)[C@@H](O[C@H]2C[C@@](C)(OC)[C@@H](O)[C@H](C)O2)[C@H](C)[C@@H](O[C@@H]2O[C@H](C)C[C@H](N(C)C)[C@H]2O)[C@](C)(O)C[C@@H](C)C(=O)[C@H](C)[C@@H](O)[C@]1(C)O [Erythromycin]	-0.5
COc1cc([C@@H]2c3cc4c(cc3[C@@H](O[C@@H]3O[C@@H]5CO[C@@H](c6cccs6)O[C@H]5[C@H](O)[C@H]3O)[C@H]3COC(=O)[C@H]23)OCO4)cc(OC)c1O [Teniposide]	-1.62
O=C(CCCN1CCN(c2ccccn2)CC1)c1ccc(F)cc1 [Azaperone]	-0.1
CCC1(c2ccccc2)C(=O)NCNC1=O [Primidone]	0.08
COc1ccc(Cc2cnc(N)nc2N)cc1OC [Diaveridine]	0.22
CO/N=C1\C[C@]2(C[C@@H]3C[C@@H](C/C=C(\C)C[C@@H](C)/C=C/C=C4\CO[C@@H]5[C@H](O)C(C)=C[C@@H](C(=O)O3)[C@]45O)O2)O[C@H](/C(C)=C/C(C)C)[C@H]1C [Moxidectin]	-0.99
Cn1nnc(-c2ccc(-c3ccc(N4C[C@H](COP(=O)(O)O)OC4=O)cc3F)cn2)n1 [Tedizolid Phosphate]	1.14
CC1=C(C(=O)OC(C)C)C(c2cccc([N+](=O)[O-])c2)C(C(=O)OC2CN(C(c3ccccc3)c3ccccc3)C2)=C(N)N1 (stereo not given) [Azelnidipine]	-0.48
O=C1CCc2ccc(OCCCCN3CCN(c4cccc(Cl)c4Cl)CC3)cc2N1 [Aripiprazole]	-0.84
O=C1CC2(CCCC2)CC(=O)N1CCCCN1CCN(c2ncccn2)CC1 [Buspirone HCl]	0.7
C[C@@H]1C/C=C/C=C/C=C/C=C/[C@H](O[C@@H]2O[C@H](C)[C@@H](O)[C@H](N)[C@@H]2O)C[C@@H]2O[C@](O)(C[C@@H](O)C[C@H]3O[C@@H]3/C=C/C(=O)O1)C[C@H](O)[C@H]2C(=O)O [Natamycin]	-16.3
Cc1cc(NS(=O)(=O)c2ccc(N)cc2)nc(C)n1 [sulfaisodimidine]	-0.51
COc1c(N2C[C@@H]3CCCN[C@@H]3C2)c(F)cc2c(=O)c(C(=O)O)cn(C3CC3)c12 [Moxifloxacin HCl]	-0.74
OCCN1CCN(CC/C=C2/c3ccccc3Sc3ccc(C(F)(F)F)cc32)CC1 [Flupenthixol dihydrochloride]	-0.24
COc1cccc2c1C(=O)c1c(O)c3c(c(O)c1C2=O)C[C@@](O)(C(=O)CO)C[C@@H]3O[C@H]1C[C@H](N)[C@@H](O)[C@H](C)O1 [Epirubicin HCl]	-0.14
